Screening results (PubChem BioAssay)
Shown are actives, neighbours in structure and some others; about 4.8% of the full set was active somewhere.
HepG2 tox-1: qHTS for Inhibitors of TGF-b: Cytotox Counterscreen. HepG2 CAGA-GFP viability, ATP luminescence, 18 h. Potency, µM (series often up to 46.1 µM), actives largely listed as cytotoxic. hit rate 0.76% among 410,000
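CellTiter-Glo luminescence gave cytotoxicity after 18 hours at 37 degrees C. The cells were HepG2 CAGA-GFP in 1% FBS DMEM, stimulated with 500 pg/mL TGF-beta after compound addition. %Activity was normalised to no-cell wells (complete cell-killing) and DMSO (no toxicity), and curves were fitted and classified.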
TGFb SMAD3 inh: qHTS for Inhibitors of TGF-b | AID 588855, 2011 | HepG2 CAGA-GFP TGF-b/SMAD3 reporter, GFP fluorescence, 18 h; TGF-beta stimulated, 500 pg/mL final | Potency, µM (highest dose often 46.1 µM), hits mostly inhibitors | hit rate 1.2% among 410,000; also: nearly all actives have a fitted effect of over 65% in size
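Inhibition was scored as loss of TGF-beta-induced (500 pg/mL final, 18 hours, 37 degrees C) GFP in HEPG2 cells carrying a CAGA-GFP reporter, in DMEM with 1% FBS. Well GFP was summed per cell; Activity was normalised to unstimulated and stimulated DMSO wells, then concentration-response fitting.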
ATXN viability: Viability Counterscreen for Primary qHTS for Inhibitors of ATXN expression; S2 cells (HEK-293 line with an ATXN2-luciferase reporter) viability, CellTiter-Fluor protease fluorescence, 24 h; Potency, µM (top dose mostly 56.7 µM), actives largely listed as cytotoxic; hit rate 0.49% among 400,000; also: nearly all actives have a fitted effect of over 40% in size
ATXN2 expr inh: Primary qHTS for Inhibitors of ATXN expression | HEK-293 ATXN2-luciferase reporter, luminescence, 24 h | Potency, µM (doses to about 57 µM), most hits filed as inhibitors | hit rate 0.72% among 360,000; also: nearly all actives have a fitted effect of over 55% in size
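qHTS (up to 57 uM final) was run with 24 h compound exposure of reporter cells at 37 °C. Each well was multiplexed: SteadyGlo luminescence measured ATXN2-luciferase expression after a fluorogenic Gly-Phe-AFC viability readout (25 uM final).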
D3 antag: qHTS of D3 Dopamine Receptor Antagonist: qHTS; max response, negative = inhibition, %; hit rate 2.5% among 360,000; D3R cells, DiscoveRx beta-arrestin luminescence, antagonist mode; active compounds read low; in the data active = max response below about -50%; inconclusive = no clear call, values can overlap the other calls
Target sequence (P35462 whole entry, looked up): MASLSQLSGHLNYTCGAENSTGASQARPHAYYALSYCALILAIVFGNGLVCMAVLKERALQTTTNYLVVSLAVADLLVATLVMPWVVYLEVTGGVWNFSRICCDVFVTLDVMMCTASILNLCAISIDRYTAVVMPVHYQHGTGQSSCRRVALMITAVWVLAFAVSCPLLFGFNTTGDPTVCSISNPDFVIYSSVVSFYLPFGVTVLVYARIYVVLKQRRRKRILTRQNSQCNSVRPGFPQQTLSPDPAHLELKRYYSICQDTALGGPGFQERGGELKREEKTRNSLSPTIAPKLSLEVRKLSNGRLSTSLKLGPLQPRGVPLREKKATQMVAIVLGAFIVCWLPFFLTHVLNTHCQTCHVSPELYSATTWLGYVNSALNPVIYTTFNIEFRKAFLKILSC
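Cells expressing the human receptor were seeded at 1500 cells/well, incubated overnight at 37 degrees C in 5% CO2, then exposed to library compounds with dopamine controls for 90 minutes at 37 degrees C before luminescent detection.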
DRD3 agonist: qHTS of D3 Dopamine Receptor Agonist: qHTS; D3R DiscoveRx beta-arrestin cells, luminescence, 90 min; max activation, %; AID 652048, 2013; hit rate 0.58% among 410,000; D(3) dopamine receptor (Homo sapiens), P35462; in the data active = max activation above about 30%
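Cells at 1500/well, incubated overnight, then treated with pinned compounds (dopamine as control) for 90 min at 37 degrees C. DiscoveRx reagent added for 30 - 60 minutes at room temperature; luminescence read.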
TGFb confirm: qHTS for Inhibitors of TGF-b: Confirmation of Cherry Picks; shares compounds with TGFb SMAD3 inh; HepG2 CAGA-GFP TGF-b reporter, GFP fluorescence, 18 h; cells stimulated with TGF-beta, 500 pg/mL; Potency, µM (series often up to 46.1 µM), most hits filed as inhibitors; hit rate 63% among 1,600; also: nearly all actives have a fitted effect of over 65% in size
HepG2 tox-2: qHTS for Inhibitors of TGF-b: Cytotox Counterscreen for Cherry Picks; Potency, µM (series often up to 46.1 µM), usual class: inhibitors; HepG2 CAGA-GFP viability, ATP luminescence, 18 h; cells stimulated with TGF-beta, 500 pg/mL; shares compounds with TGFb SMAD3 inh; hit rate 27% among 1,600; also: nearly all actives have a fitted effect of over 70% in size
CCL64 TGFb inh: qHTS for Inhibitors of TGF-b: CCL64 Cells Orthogonal Assay for Cherry Picks | shares compounds with TGFb SMAD3 inh | CCL64 CAGA-GFP reporter, TGF-b stimulated, GFP fluorescence, 18 h | Potency, µM (series often up to 46.1 µM), usual class: inhibitors | hit rate 41% among 1,600 | AID 720536, 2013; also: nearly all actives have a fitted effect of over 65% in size
COP TGFb inh: qHTS for Inhibitors of TGF-b: Hit Validation in HepG2 Cells using COP promoter; shares compounds with TGFb SMAD3 inh; HepG2 COP-GFP TGF-b reporter, GFP fluorescence, 18 h; cells stimulated by added recombinant TGF-beta; Potency, µM (doses to about 46.1 µM), most hits filed as inhibitors; hit rate 3% among 1,600; also: nearly all actives have a fitted effect of over 70% in size
Each line names hits and unclear results; the compound was inactive in the other large screens (follow-up assays come after a bar, where shown); ! = not confirmed by another sample. Unless noted, calls follow the shape of the dose curve; as a rule, active = well fitted curve in the direction sought with a large enough effect; inconclusive = small, poorly fitted or top-dose-only effect, or another doubt; inactive = no such curve, though single readings can be large; an effect the other way counts as inactive or inconclusive.

CC1=CC2OC3CC4OC(=O)C=CC=CC(C(C)O)OCC(O)C(C)CC(=O)OCC2(CC1O)C4(C)C31CO1 (configuration not stated)	ATXN viability inconclusive | TGFb confirm 0.041µM | CCL64 TGFb inh 0.029µM | COP TGFb inh inactive
Cc1cccc(-n2c(/C=C/c3c[nH]c4ccccc34)nc3ccccc3c2=O)c1	none (no result: D3 antag)
CC(/C=C(\C)Nc1ccccc1)=Nc1ccccc1	none
CC(=NCCN1CCOCC1)c1c(O)n(Cc2ccccc2)c(=O)[nH]c1=O	none
COc1ccc(-c2nc(CN3C(=O)CN=C(c4ccccc4)c4cc(Cl)ccc43)c(C)o2)cc1	TGFb SMAD3 inh inconclusive, ATXN2 expr inh inconclusive (no result: ATXN viability, D3 antag)
CC(C)CC1C(=O)N2CCC[C@H]2[C@]2(O)O[C@](NC(=O)[C@@H]3C=C4c5cccc6[nH]c(Br)c(c56)C[C@H]4N(C)C3)(C(C)C)C(=O)N12 (some centres not stated)	TGFb SMAD3 inh inconclusive (no result: ATXN viability, ATXN2 expr inh, D3 antag, DRD3 agonist)
NC(=Nc1ccccc1)Nc1ccccc1	TGFb SMAD3 inh 8.9µM, ATXN viability inconclusive | TGFb confirm 9.2µM | HepG2 tox-2 inconclusive | CCL64 TGFb inh inconclusive | COP TGFb inh inactive
CCCc1nc2ccc(Br)cc2c(=O)n1-c1ccc([N+](=O)[O-])c(C(F)(F)F)c1	TGFb SMAD3 inh 7.1µM | TGFb confirm inconclusive | HepG2 tox-2 inactive | CCL64 TGFb inh inconclusive | COP TGFb inh inactive
Oc1ccccc1-[n+]1c(-c2ccccc2)cc(-c2ccccc2)c(O)c1-c1ccccc1	TGFb SMAD3 inh 11µM | TGFb confirm inconclusive | HepG2 tox-2 inconclusive | CCL64 TGFb inh 23µM | COP TGFb inh inactive
O=Cc1cn(Cc2ccccc2F)c2ccccc12	TGFb SMAD3 inh 0.89µM, ATXN2 expr inh inconclusive | TGFb confirm 0.46µM | HepG2 tox-2 1µM | CCL64 TGFb inh inactive | COP TGFb inh inactive
CC1=CC2OC3CC4OC(=O)C=CC=CC(=O)OCCC(C)C(O)C(=O)OCC2(CC1O)C4(C)C31CO1 (configuration not stated)	ATXN viability inconclusive, ATXN2 expr inh inconclusive | TGFb confirm 0.012µM | CCL64 TGFb inh 0.0046µM | COP TGFb inh inactive
Cc1ccc(-c2cc(-c3ccccc3)cc(-c3ccccc3)[n+]2-c2ccccc2C(=O)O)cc1	TGFb SMAD3 inh inconclusive, ATXN viability inconclusive, ATXN2 expr inh inconclusive
NC(=S)c1cn(C2OC(CO)C(O)C2O)c2ncnc(N)c12 (configuration not stated)	TGFb SMAD3 inh 0.32µM, ATXN viability inconclusive (no result: ATXN2 expr inh) | TGFb confirm 0.26µM | HepG2 tox-2 0.16µM | CCL64 TGFb inh 0.46µM | COP TGFb inh inactive
CC(=NCCc1c[nH]c2ccccc12)c1c(O)n(Cc2ccccc2)c(=O)[nH]c1=O	TGFb SMAD3 inh 11µM, ATXN2 expr inh inconclusive | TGFb confirm 21µM | HepG2 tox-2 inactive | CCL64 TGFb inh inconclusive | COP TGFb inh inactive
COc1cccc(N2CCN(C(=O)Cn3c(=O)oc4ccccc43)CC2)c1	none
CCC1(OC(=O)CN)C(=O)OCc2c1cc1n(c2=O)Cc2cc3ccccc3nc2-1 (configuration not stated)	TGFb SMAD3 inh 2.2µM, ATXN2 expr inh 0.0095µM, D3 antag inconclusive (no result: ATXN viability) | TGFb confirm 1.2µM | HepG2 tox-2 0.58µM | CCL64 TGFb inh 2.3µM | COP TGFb inh inactive
COc1ccc(CCNC(=O)c2ccc3c(c2)N(Cc2cccc(Cl)c2)C(=O)CS3)cc1OC	ATXN viability inconclusive, ATXN2 expr inh inconclusive (no result: D3 antag)
CC(=O)OC[C@]12CCC(C)=C[C@H]1O[C@@H]1[C@H](O)[C@@H](OC(C)=O)[C@@]2(C)[C@]12CO2	none | TGFb confirm 0.037µM | HepG2 tox-2 0.15µM | CCL64 TGFb inh 0.037µM | COP TGFb inh inactive
CC(=O)c1cn(Cc2ccccc2F)c2ccccc12	TGFb SMAD3 inh inconclusive
COc1ccc(S(=O)(=O)N2Cc3ccccc3-n3nncc3C2)cc1	none
CC(C)C[C@H]1C(=O)N2CCC[C@H]2[C@]2(O)O[C@](NC(=O)[C@@H]3C=C4c5cccc6[nH]c(Br)c(c56)CC4N(C)C3)(C(C)C)C(=O)N12 (some centres not stated)	none
Nc1ncnc2c1ccn2[C@@H]1O[C@H](CO)[C@@H](O)[C@H]1O	HepG2 tox-1 1µM, TGFb SMAD3 inh 0.45µM, ATXN viability 3.2µM, ATXN2 expr inh 1.1µM | TGFb confirm 0.58µM | HepG2 tox-2 0.92µM | CCL64 TGFb inh 0.82µM | COP TGFb inh inactive
COc1ccc(S(=O)(=O)N2c3ccc(F)cc3CCC2C)cc1 (configuration not stated)	TGFb SMAD3 inh 6.3µM, ATXN viability inconclusive (no result: ATXN2 expr inh) | TGFb confirm 4.1µM | HepG2 tox-2 inactive | CCL64 TGFb inh 5.8µM | COP TGFb inh inactive
C[C@H]1CCC/C=C/[C@@H]2C[C@H](O)C[C@H]2[C@H](O)/C=C/C(=O)O1	TGFb SMAD3 inh 0.13µM!, ATXN2 expr inh inconclusive | TGFb confirm 0.12µM | HepG2 tox-2 inconclusive | CCL64 TGFb inh inconclusive | COP TGFb inh inactive
CCOc1cc(-c2c(C#N)c(=O)[nH]c3c2c(C)nn3-c2ccc(F)cc2)ccc1O	TGFb SMAD3 inh inconclusive
